Publication PMC11062922 (Nature Chemical Biology, 2023)
Read-outs that look alike come from different tables or passages of the source.

Tests used:
Conditions in all cases: read-out: apparent Kd, n = 1
SLK = tested on: SLK
STK10 = tested on: STK10
TBK1 = tested on: TBK1
[1] = compound concentrations:100 nM and 1000 nM (sheet 'Lestaurtinib' of Supplementary Table 1),run:Lestaurtinib_02601_R1,Plate:MR018
[2] = compound concentrations:100 nM and 1000 nM (sheet 'Lestaurtinib' of Supplementary Table 1),run:Lestaurtinib_02624_R2,Plate:MR020
[3] = compound concentrations:100 nM and 1000 nM (sheet 'Lestaurtinib' of Supplementary Table 1),run:Lestaurtinib_02741_R3,Plate:MR023
[4] = compound concentrations:100 nM and 1000 nM (sheet 'Lestaurtinib' of Supplementary Table 1),run:Lestaurtinib_02748_R2,Plate:MR024
[5] = compound concentrations:100 nM and 1000 nM (sheet 'Lestaurtinib' of Supplementary Table 1),run:Lestaurtinib_02765_R1,Plate:MR026
[6] = compound concentrations:100 nM and 1000 nM (sheet 'Lestaurtinib' of Supplementary Table 1),run:Lestaurtinib_02765_R2,Plate:MR026
[7] = compound concentrations:100 nM and 1000 nM (sheet 'Lestaurtinib' of Supplementary Table 1),run:Lestaurtinib_02766_R2,Plate:MR027
[8] = compound concentrations:100 nM and 1000 nM (sheet 'Lestaurtinib' of Supplementary Table 1),run:Lestaurtinib_02768_R1,Plate:MR028
[9] = compound concentrations:100 nM and 1000 nM (sheet 'Lestaurtinib' of Supplementary Table 1),run:Lestaurtinib_02795_R1,Plate:MR022
[10] = compound concentrations:100 nM and 1000 nM (sheet 'Lestaurtinib' of Supplementary Table 1),run:Lestaurtinib_02795_R2,Plate:MR022
[11] = compound concentrations:100 nM and 1000 nM (sheet 'Lestaurtinib' of Supplementary Table 1),run:Lestaurtinib_02802_R1,Plate:MR029
[12] = compound concentrations:100 nM and 1000 nM (sheet 'Lestaurtinib' of Supplementary Table 1),run:Lestaurtinib_03252_R2,Plate:MR032
[13] = compound concentrations:100 nM and 1000 nM (sheet 'Lestaurtinib' of Supplementary Table 1),run:Lestaurtinib_03260_R1,Plate:MR033
[14] = compound concentrations:100 nM and 1000 nM (sheet 'Lestaurtinib' of Supplementary Table 1),run:Lestaurtinib_03260_R2,Plate:MR033
[15] = compound concentrations:100 nM and 1000 nM (sheet 'Lestaurtinib' of Supplementary Table 1),run:Lestaurtinib_02339_R2,Plate:MR001
[16] = compound concentrations:100 nM and 1000 nM (sheet 'Lestaurtinib' of Supplementary Table 1),run:Lestaurtinib_02364_R3,Plate:MR002
[17] = compound concentrations:100 nM and 1000 nM (sheet 'Lestaurtinib' of Supplementary Table 1),run:Lestaurtinib_02422_R1,Plate:MR006
[18] = compound concentrations:100 nM and 1000 nM (sheet 'Lestaurtinib' of Supplementary Table 1),run:Lestaurtinib_02438_R2,Plate:MR008
[19] = compound concentrations:100 nM and 1000 nM (sheet 'Lestaurtinib' of Supplementary Table 1),run:Lestaurtinib_02443_R1,Plate:MR009
[20] = compound concentrations:100 nM and 1000 nM (sheet 'Lestaurtinib' of Supplementary Table 1),run:Lestaurtinib_02443_R3,Plate:MR009

What does the source list for Lestaurtinib?
potency estimated from few doses (SLK; [1]): 1760 nM; potency estimated from few doses (SLK; compound concentrations:100 nM and 1000 nM (sheet 'Lestaurtinib' of Supplementary Table 1),run:Lestaurtinib_02601_R3,Plate:MR018): 1400 nM; potency estimated from few doses (SLK; compound concentrations:100 nM and 1000 nM (sheet 'Lestaurtinib' of Supplementary Table 1),run:Lestaurtinib_02606_R2,Plate:MR019): 1320 nM; potency estimated from few doses (SLK; compound concentrations:100 nM and 1000 nM (sheet 'Lestaurtinib' of Supplementary Table 1),run:Lestaurtinib_02624_R1,Plate:MR020): 1810 nM; potency estimated from few doses (SLK; [2]): 1130 nM; potency estimated from few doses (SLK; [3]): 1440 nM; potency estimated from few doses (SLK; [4]): 1330 nM; potency estimated from few doses (SLK; compound concentrations:100 nM and 1000 nM (sheet 'Lestaurtinib' of Supplementary Table 1),run:Lestaurtinib_02752_R3,Plate:MR025): 1330 nM; potency estimated from few doses (SLK; [5]): 1320 nM; potency estimated from few doses (SLK; [6]): 1130 nM; potency estimated from few doses (SLK; [7]): 1150 nM; potency estimated from few doses (SLK; [8]): 1300 nM; potency estimated from few doses (SLK; compound concentrations:100 nM and 1000 nM (sheet 'Lestaurtinib' of Supplementary Table 1),run:Lestaurtinib_02768_R2,Plate:MR028): 1400 nM; potency estimated from few doses (SLK; [9]): 1610 nM; potency estimated from few doses (SLK; [10]): 1360 nM; potency estimated from few doses (SLK; compound concentrations:100 nM and 1000 nM (sheet 'Lestaurtinib' of Supplementary Table 1),run:Lestaurtinib_02795_R3,Plate:MR022): 1530 nM; potency estimated from few doses (SLK; [11]): 1150 nM; potency estimated from few doses (SLK; compound concentrations:100 nM and 1000 nM (sheet 'Lestaurtinib' of Supplementary Table 1),run:Lestaurtinib_02802_R2,Plate:MR029): 964 nM; potency estimated from few doses (SLK; compound concentrations:100 nM and 1000 nM (sheet 'Lestaurtinib' of Supplementary Table 1),run:Lestaurtinib_02802_R3,Plate:MR029): 1350 nM; potency estimated from few doses (SLK; compound concentrations:100 nM and 1000 nM (sheet 'Lestaurtinib' of Supplementary Table 1),run:Lestaurtinib_03172_R2,Plate:MR031): 1460 nM; potency estimated from few doses (SLK; compound concentrations:100 nM and 1000 nM (sheet 'Lestaurtinib' of Supplementary Table 1),run:Lestaurtinib_03172_R3,Plate:MR031): 914 nM; potency estimated from few doses (SLK; compound concentrations:100 nM and 1000 nM (sheet 'Lestaurtinib' of Supplementary Table 1),run:Lestaurtinib_03252_R1,Plate:MR032): 1350 nM; potency estimated from few doses (SLK; [12]): 1400 nM; potency estimated from few doses (SLK; [13]): 1930 nM; potency estimated from few doses (SLK; [14]): 1930 nM; potency estimated from few doses (SLK; compound concentrations:100 nM and 1000 nM (sheet 'Lestaurtinib' of Supplementary Table 1),run:Lestaurtinib_03260_R3,Plate:MR033): 1310 nM; potency estimated from few doses (STK10; compound concentrations:100 nM and 1000 nM (sheet 'Lestaurtinib' of Supplementary Table 1),run:Lestaurtinib_02339_R1,Plate:MR001): 179 nM; potency estimated from few doses (STK10; [15]): 158 nM; potency estimated from few doses (STK10; compound concentrations:100 nM and 1000 nM (sheet 'Lestaurtinib' of Supplementary Table 1),run:Lestaurtinib_02339_R3,Plate:MR001): 80.5 nM; potency estimated from few doses (STK10; compound concentrations:100 nM and 1000 nM (sheet 'Lestaurtinib' of Supplementary Table 1),run:Lestaurtinib_02364_R2,Plate:MR002): 140 nM; potency estimated from few doses (STK10; [16]): 142 nM; potency estimated from few doses (STK10; compound concentrations:100 nM and 1000 nM (sheet 'Lestaurtinib' of Supplementary Table 1),run:Lestaurtinib_02367_R3,Plate:MR003): 144 nM; potency estimated from few doses (STK10; compound concentrations:100 nM and 1000 nM (sheet 'Lestaurtinib' of Supplementary Table 1),run:Lestaurtinib_02407_R1,Plate:MR005): 113 nM; potency estimated from few doses (STK10; [17]): 162 nM; potency estimated from few doses (STK10; compound concentrations:100 nM and 1000 nM (sheet 'Lestaurtinib' of Supplementary Table 1),run:Lestaurtinib_02422_R2,Plate:MR006): 47 nM; potency estimated from few doses (STK10; compound concentrations:100 nM and 1000 nM (sheet 'Lestaurtinib' of Supplementary Table 1),run:Lestaurtinib_02437_R1,Plate:MR007): 142 nM; potency estimated from few doses (STK10; compound concentrations:100 nM and 1000 nM (sheet 'Lestaurtinib' of Supplementary Table 1),run:Lestaurtinib_02437_R3,Plate:MR007): 18.2 nM; potency estimated from few doses (STK10; [18]): 137 nM; potency estimated from few doses (STK10; [19]): 141 nM; potency estimated from few doses (STK10; [20]): 154 nM; potency estimated from few doses (STK10; compound concentrations:100 nM and 1000 nM (sheet 'Lestaurtinib' of Supplementary Table 1),run:Lestaurtinib_02473_R2,Plate:MR010): 140 nM; potency estimated from few doses (STK10; compound concentrations:100 nM and 1000 nM (sheet 'Lestaurtinib' of Supplementary Table 1),run:Lestaurtinib_02482_R1,Plate:MR011): 131 nM; potency estimated from few doses (STK10; compound concentrations:100 nM and 1000 nM (sheet 'Lestaurtinib' of Supplementary Table 1),run:Lestaurtinib_02482_R2,Plate:MR011): 157 nM; potency estimated from few doses (STK10; compound concentrations:100 nM and 1000 nM (sheet 'Lestaurtinib' of Supplementary Table 1),run:Lestaurtinib_02482_R3,Plate:MR011): 136 nM; potency estimated from few doses (STK10; compound concentrations:100 nM and 1000 nM (sheet 'Lestaurtinib' of Supplementary Table 1),run:Lestaurtinib_02487_R3,Plate:MR012): 163 nM; potency estimated from few doses (STK10; compound concentrations:100 nM and 1000 nM (sheet 'Lestaurtinib' of Supplementary Table 1),run:Lestaurtinib_02566_R2,Plate:MR014): 144 nM; potency estimated from few doses (STK10; compound concentrations:100 nM and 1000 nM (sheet 'Lestaurtinib' of Supplementary Table 1),run:Lestaurtinib_02566_R3,Plate:MR014): 135 nM; potency estimated from few doses (STK10; compound concentrations:100 nM and 1000 nM (sheet 'Lestaurtinib' of Supplementary Table 1),run:Lestaurtinib_02572_R3,Plate:MR015): 157 nM; potency estimated from few doses (STK10; compound concentrations:100 nM and 1000 nM (sheet 'Lestaurtinib' of Supplementary Table 1),run:Lestaurtinib_02577_R3,Plate:MR016): 181 nM; potency estimated from few doses (STK10; compound concentrations:100 nM and 1000 nM (sheet 'Lestaurtinib' of Supplementary Table 1),run:Lestaurtinib_02584_R3,Plate:MR017): 179 nM; potency estimated from few doses (STK10; [1]): 137 nM; potency estimated from few doses (STK10; compound concentrations:100 nM and 1000 nM (sheet 'Lestaurtinib' of Supplementary Table 1),run:Lestaurtinib_02601_R2,Plate:MR018): 167 nM; potency estimated from few doses (STK10; compound concentrations:100 nM and 1000 nM (sheet 'Lestaurtinib' of Supplementary Table 1),run:Lestaurtinib_02606_R1,Plate:MR019): 135 nM; potency estimated from few doses (STK10; compound concentrations:100 nM and 1000 nM (sheet 'Lestaurtinib' of Supplementary Table 1),run:Lestaurtinib_02606_R3,Plate:MR019): 144 nM; potency estimated from few doses (STK10; [2]): 137 nM; potency estimated from few doses (STK10; compound concentrations:100 nM and 1000 nM (sheet 'Lestaurtinib' of Supplementary Table 1),run:Lestaurtinib_02624_R3,Plate:MR020): 115 nM; potency estimated from few doses (STK10; compound concentrations:100 nM and 1000 nM (sheet 'Lestaurtinib' of Supplementary Table 1),run:Lestaurtinib_02724_R2,Plate:MR021): 121 nM; potency estimated from few doses (STK10; compound concentrations:100 nM and 1000 nM (sheet 'Lestaurtinib' of Supplementary Table 1),run:Lestaurtinib_02741_R2,Plate:MR023): 134 nM; potency estimated from few doses (STK10; [3]): 140 nM; potency estimated from few doses (STK10; compound concentrations:100 nM and 1000 nM (sheet 'Lestaurtinib' of Supplementary Table 1),run:Lestaurtinib_02748_R1,Plate:MR024): 157 nM; potency estimated from few doses (STK10; [4]): 153 nM; potency estimated from few doses (STK10; compound concentrations:100 nM and 1000 nM (sheet 'Lestaurtinib' of Supplementary Table 1),run:Lestaurtinib_02748_R3,Plate:MR024): 115 nM; potency estimated from few doses (STK10; compound concentrations:100 nM and 1000 nM (sheet 'Lestaurtinib' of Supplementary Table 1),run:Lestaurtinib_02752_R1,Plate:MR025): 124 nM; potency estimated from few doses (STK10; compound concentrations:100 nM and 1000 nM (sheet 'Lestaurtinib' of Supplementary Table 1),run:Lestaurtinib_02752_R2,Plate:MR025): 141 nM; potency estimated from few doses (STK10; [5]): 97 nM; potency estimated from few doses (STK10; [6]): 132 nM; potency estimated from few doses (STK10; [7]): 93.1 nM; potency estimated from few doses (STK10; compound concentrations:100 nM and 1000 nM (sheet 'Lestaurtinib' of Supplementary Table 1),run:Lestaurtinib_02766_R3,Plate:MR027): 137 nM; potency estimated from few doses (STK10; [8]): 115 nM; potency estimated from few doses (STK10; compound concentrations:100 nM and 1000 nM (sheet 'Lestaurtinib' of Supplementary Table 1),run:Lestaurtinib_02768_R3,Plate:MR028): 133 nM; potency estimated from few doses (STK10; [9]): 134 nM; potency estimated from few doses (STK10; [10]): 130 nM; potency estimated from few doses (STK10; [11]): 113 nM; potency estimated from few doses (STK10; compound concentrations:100 nM and 1000 nM (sheet 'Lestaurtinib' of Supplementary Table 1),run:Lestaurtinib_02896_R2,Plate:MR030): 142 nM; potency estimated from few doses (STK10; [12]): 74.5 nM; potency estimated from few doses (STK10; [13]): 228 nM; potency estimated from few doses (STK10; [14]): 211 nM; potency estimated from few doses (TBK1; [15]): 822 nM; potency estimated from few doses (TBK1; [16]): 1610 nM; potency estimated from few doses (TBK1; compound concentrations:100 nM and 1000 nM (sheet 'Lestaurtinib' of Supplementary Table 1),run:Lestaurtinib_02381_R1,Plate:MR004): 1350 nM; potency estimated from few doses (TBK1; compound concentrations:100 nM and 1000 nM (sheet 'Lestaurtinib' of Supplementary Table 1),run:Lestaurtinib_02381_R2,Plate:MR004): 1600 nM; potency estimated from few doses (TBK1; compound concentrations:100 nM and 1000 nM (sheet 'Lestaurtinib' of Supplementary Table 1),run:Lestaurtinib_02407_R3,Plate:MR005): 1330 nM; potency estimated from few doses (TBK1; [17]): 703 nM; potency estimated from few doses (TBK1; [18]): 1320 nM; potency estimated from few doses (TBK1; [19]): 1620 nM; potency estimated from few doses (TBK1; [20]): 884 nM
